Among the data in PubChem BioAssay (NCI) are growth values, retold here.

Among the test systems are HCT-15 colon; HT29 colon; SNB-75 CNS; SNB-19 CNS; U251 CNS; PC-3 prostate; SK-MEL-5 melanoma; UACC-62 melanoma; LOX IMVI melanoma; SK-MEL-28 melanoma; SK-MEL-2 melanoma; SN12C renal; UO-31 renal; TK-10 renal; ACHN renal; CAKI-1 renal; A498 renal; CCRF-CEM leukemia; MOLT-4 leukemia.
What all share (experiment): NCI-60 one-dose screen, 48 h (100 = growth as untreated, 0 = no growth, -100 = all killed)
What all share (conditions): 10 µM unless noted

About 83,000 compounds went through this panel and 20% of them were active in at least one assay; those are over-represented in the sample as a whole.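 Percent growth is the endpoint: 0 to 100 indicates growth inhibition (40 means 60% inhibition), 0 means no net growth, and negative values indicate cell death.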 Values without a mark were called inactive. Activity calls are given as the source filed them. Rule for the calls: active = growth percent below 10; inactive = the rest.

As for `O=[N+]([O-])c1cc(S(=O)(=O)OCC2CO2)ccc1Cl` (configuration not stated), the growth is 93.4% with HCT-15 colon; 49.7% with HT29 colon; 89.9% in the assay with SNB-75 CNS; 110% with SNB-19 CNS; 98.9% in the assay with U251 CNS; 83.7% with PC-3 prostate. For the same compound, the growth in the assay with SK-MEL-5 melanoma was 102%; in the assay on UACC-62 melanoma it was 111%; in the assay with LOX IMVI melanoma, 39.1%; in the assay on SK-MEL-28 melanoma, 90.1%; in the assay with SK-MEL-2 melanoma, 88.4%; with SN12C renal it was 103%. The growth in the assay on UO-31 renal is 89.7%; in the assay on TK-10 renal, 114%; in the assay with ACHN renal, 98.5%; in the assay on CAKI-1 renal, 104%; in the assay with A498 renal, 121%; with CCRF-CEM leukemia, 76.7%. In addition, the growth in the assay with MOLT-4 leukemia was 95.3%.

`COc1cc(OC)cc(-c2n[nH]nc2-c2ccc3c(c2)OCO3)c1`: the growth in the assay with HCT-15 colon is 25.7%; with HT29 colon, 1% (active); in the assay on SNB-75 CNS, -8.14% (active); in the assay on SNB-19 CNS it was 45.1%; in the assay on U251 CNS it was 7.92% (active); in the assay on PC-3 prostate, 19.4%. Also, the growth in the assay on SK-MEL-5 melanoma is 20.2%; in the assay on UACC-62 melanoma, 27.5%; with LOX IMVI melanoma, 34.4%; with SK-MEL-28 melanoma, 32%; in the assay with SK-MEL-2 melanoma, 14.4%; in the assay with SN12C renal, 49.1%. Also, the growth in the assay on UO-31 renal is 44.9%; with TK-10 renal it was 59.5%; with ACHN renal, 42.7%; in the assay on CAKI-1 renal, 36.5%; with A498 renal it was -1.56% (active); in the assay on CCRF-CEM leukemia, 10.4%. Also, the growth with MOLT-4 leukemia was 31.3%.

With `CCN1C(=O)N[C@H]2[C@@H]3NC(=O)c4ccc(Cl)n4[C@@H]3C[C@]21O`, the growth is 13.4% with HCT-15 colon; 2.91% (active) in the assay on HT29 colon; -2.5% (active) in the assay with SNB-75 CNS; -8.44% (active) in the assay on SNB-19 CNS; -5.63% (active) with U251 CNS; 9.77% (active) with PC-3 prostate. For the same compound, the growth is -28.7% (active) in the assay on SK-MEL-5 melanoma; -20.9% (active) in the assay on UACC-62 melanoma; -6.47% (active) in the assay with LOX IMVI melanoma; -6.88% (active) with SK-MEL-28 melanoma; -37% (active) in the assay on SK-MEL-2 melanoma; -1.6% (active) with SN12C renal. Further, the growth with UO-31 renal is 37.3%; in the assay on TK-10 renal, 4.37% (active); in the assay on ACHN renal, 14.9%; in the assay on CAKI-1 renal, 31%; with A498 renal, -0.0737% (active); in the assay with CCRF-CEM leukemia, -7.16% (active). Besides, the growth with MOLT-4 leukemia is 0.842% (active).

In the case of `Oc1ccc(N=Cc2ccccc2)cc1`, the growth is 82% in the assay on HCT-15 colon; 105% in the assay with HT29 colon; 105% in the assay with SNB-75 CNS; 98.8% in the assay on SNB-19 CNS; 96.1% in the assay on U251 CNS; 68.3% in the assay on PC-3 prostate. The growth with SK-MEL-5 melanoma was 83.4%; with UACC-62 melanoma, 97.5%; with LOX IMVI melanoma, 95.3%; in the assay with SK-MEL-28 melanoma it was 113%; in the assay on SK-MEL-2 melanoma, 94%; in the assay on SN12C renal, 96.5%. Besides, the growth with UO-31 renal is 77.5%; in the assay on TK-10 renal, 108%; with ACHN renal, 57.3%; in the assay on CAKI-1 renal, 105%; in the assay on A498 renal, 78.1%; with CCRF-CEM leukemia, 5.42% (active). Besides, the growth in the assay with MOLT-4 leukemia was 3.61% (active).

Regarding `COc1ccc(C2CC(c3cccs3)=NN2c2ccc(S(=O)(=O)NC(=O)NCc3cccc(OC)c3)cc2)cc1` (configuration not stated), the growth in the assay with HCT-15 colon was 102%; in the assay on HT29 colon, 120%; with SNB-75 CNS, 99.9%; with SNB-19 CNS, 103%; in the assay with U251 CNS, 98.1%; in the assay with PC-3 prostate it was 96.3%. Further, the growth in the assay with SK-MEL-5 melanoma is 50%; in the assay with UACC-62 melanoma, 31%; in the assay on LOX IMVI melanoma, 96.8%; in the assay with SK-MEL-28 melanoma it was 48.3%; in the assay with SK-MEL-2 melanoma, 57.6%; with SN12C renal it was 112%. For the same compound, the growth in the assay with UO-31 renal was 87.2%; in the assay on TK-10 renal, 96%; in the assay on ACHN renal, 93.2%; in the assay on CAKI-1 renal, 94.7%; in the assay with A498 renal, 102%; in the assay with CCRF-CEM leukemia it was 88.1%. The growth in the assay on MOLT-4 leukemia was 94.7%.

`CCCCC[C@@H]1Cc2cc(O)c(C(=O)O)c3c2[C@H](C[C@@]2(CCCO2)O3)O1`: the growth in the assay on HCT-15 colon was 112%; in the assay on HT29 colon it was 113%; in the assay with SNB-75 CNS it was 98.1%; with SNB-19 CNS it was 107%; with U251 CNS, 105%; in the assay on PC-3 prostate, 101%. Moreover, the growth is 111% with SK-MEL-5 melanoma; 110% in the assay on UACC-62 melanoma; 93.6% with LOX IMVI melanoma; 109% with SK-MEL-28 melanoma; 67.4% in the assay on SK-MEL-2 melanoma; 104% in the assay with SN12C renal. Besides, the growth in the assay on UO-31 renal is 44.7%; in the assay with TK-10 renal, 129%; with ACHN renal, 108%; in the assay with CAKI-1 renal, 102%; in the assay on A498 renal, 133%; in the assay with CCRF-CEM leukemia, 94.5%. For the same compound, the growth with MOLT-4 leukemia is 62.6%.

For `CC(=O)Nc1ccc(S(=O)(=O)N2C(=O)CCC2C(=O)Nc2ccccc2)cc1` (configuration not stated), the growth in the assay with HCT-15 colon is 45.8%; with HT29 colon it was 34%; in the assay with SNB-75 CNS it was 28.9%; in the assay with SNB-19 CNS, 45%; with U251 CNS, 29.4%; with PC-3 prostate, 26.7%. In addition, the growth was 20.2% in the assay on SK-MEL-5 melanoma; 11% in the assay on UACC-62 melanoma; 29.9% with LOX IMVI melanoma; 48.6% in the assay with SK-MEL-28 melanoma; 43.9% in the assay with SK-MEL-2 melanoma; 40.4% with SN12C renal. Moreover, the growth was 14.1% in the assay with UO-31 renal; 27.5% with TK-10 renal; 30.4% with ACHN renal; 9.53% (active) with CAKI-1 renal; 2.01% (active) in the assay on A498 renal; 17.7% with CCRF-CEM leukemia. In the assay with MOLT-4 leukemia, the growth was 28.8%.

Take `COc1ccc2c(c1)C(C)Cc1c(N(C)C)ncnc1N2C` (configuration not stated): the growth in the assay on HCT-15 colon was 23.7%; with HT29 colon it was 11.6%; with SNB-75 CNS, 14.3%; with SNB-19 CNS, 40.5%; in the assay with U251 CNS, 28%; in the assay with PC-3 prostate it was 26.4%. The growth in the assay on SK-MEL-5 melanoma is 19.4%; in the assay with UACC-62 melanoma, 27.6%; in the assay on LOX IMVI melanoma, 42.4%; in the assay with SK-MEL-28 melanoma, 59.3%; in the assay on SK-MEL-2 melanoma, 32.9%; with SN12C renal, 43.6%. In addition, the growth was 56.6% in the assay with UO-31 renal; 29.9% in the assay with TK-10 renal; 46.8% in the assay with ACHN renal; 37.6% in the assay with CAKI-1 renal; 2.02% (active) with A498 renal; 18.6% with CCRF-CEM leukemia. Also, the growth in the assay with MOLT-4 leukemia was 33.1%.
